According to PubChem BioAssay (NCI):
This is part of a sample that, as a whole, favours compounds with a hit. Of some 83,000 tested, about 20% had one in any assay.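 Testing used 96-well plates and a 48-hour single-concentration exposure. Example: -40 means 40% of the starting cells died.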 The source made the active and inactive calls. How the source made its calls: active means growth percent below 10; inactive means the rest.

Assays:
Assay in all cases: NCI-60 one-dose screen, 48 h (100 = growth as untreated, 0 = no growth, -100 = all killed)
Settings in all cases: 10 µM unless noted
[1] = tested on: NCI-H23 lung
[2] = tested on: NCI-H226 lung
[3] = tested on: NCI-H322M lung
[4] = tested on: HOP-62 NSCLC
[5] = tested on: NCI-H460 lung
[6] = tested on: HOP-92 NSCLC
[7] = tested on: NCI-H522 lung
[8] = tested on: A549/ATCC NSCLC
[9] = tested on: 786-0 renal
[10] = tested on: COLO 205 colon

Measured: growth

O=C1C(Cl)=C(Nc2ccccc2)C(=O)c2ccccc21
inactive: [2] 95.5% | [3] 92.5% | [4] 101% | [5] 81.1% | [8] 90.8% | [9] 31.9% | [10] 14%
active: [1] -34.3% | [6] -94.4% | [7] -86.2%

Cc1[nH]n(-c2cccc(Cl)c2)c(=O)c1/C=C1\C=c2ccccc2=CC1=O
inactive: [3] 84.1% | [5] 79% | [8] 60.4%
active: [1] -1.95% | [2] 1.04% | [4] -57.9% | [6] -2.07% | [7] -11.3% | [9] -46.8% | [10] -83.5%

O=C(c1ccc(Br)cc1)C(Br)C(c1ccc(Cl)cc1)C(c1ccccc1)[N+](=O)[O-] (stereo not given)
inactive: [1] 91.4% | [2] 99.3% | [3] 101% | [4] 99.7% | [5] 95.5% | [6] 107% | [7] 85.7% | [8] 93.8% | [9] 90.3% | [10] 110%

O=C(N/N=C/c1ccc(Cl)cc1)c1ccc(NC(=O)c2ccccn2)cc1
inactive: [1] 54.5% | [2] 42.8% | [3] 66.4% | [4] 59.4% | [6] 51.6% | [7] 73.3% | [8] 26.1% | [10] 59.1%
active: [5] 4.21% | [9] 4.44%

COc1ccc2cc(-c3nc4ccc(C)cn4c3NCc3ccco3)c(=O)[nH]c2c1
inactive: [1] 70.2% | [2] 76.4% | [3] 74.1% | [4] 90.7% | [5] 88.9% | [6] 20.6% | [7] 87.3% | [8] 85.2% | [9] 67.9% | [10] 76%

Oc1nc(NCc2ccccc2)sc1/C=C1\C=Nc2ncccc21
inactive: [1] 51.9% | [2] 62.3% | [3] 61.9% | [4] 56.1% | [5] 81.9% | [6] 28.8% | [7] 35.2% | [8] 76.9% | [9] 62.8% | [10] 34.2%

N#Cc1c(-c2ccc(Cl)cc2)nc(NN=Cc2ccc[nH]2)nc1N1CCOCC1
active: [7] 8.32%
inactive: [1] 92.4% | [2] 61.8% | [3] 95.4% | [4] 41.6% | [5] 36.7% | [6] 68.9% | [8] 54.4% | [9] 23.9% | [10] 81.6%

COCCn1cc(-c2csc(-c3c[nH]c4ccc(F)cc34)n2)c2cccnc21
inactive: [1] 34.8% | [2] 57.5% | [3] 63.2% | [4] 44% | [5] 15.1% | [6] 38% | [8] 22.1% | [9] 40.4% | [10] 11.5%
active: [7] -11.7%

COc1ccc2c(O)c(/C=C3\N=Nc4ncccc43)oc2c1C[C@@H]1CCNC[C@H]1F
inactive: [6] 98.7%
active: [1] -33.1% | [2] -4.38% | [3] 3.89% | [4] -30.5% | [5] -51.2% | [7] -28.5% | [8] -24.1% | [9] -78.3% | [10] -71.9%

CC(C)(C)c1ccc(S(=O)(=O)Oc2ccc(-c3sc4cc(OS(=O)(=O)c5ccc(C(C)(C)C)cc5)ccc4c3C(=O)c3ccc(OCCN4CCCCC4)cc3)cc2)cc1
inactive: [1] 93.3% | [2] 94.7% | [3] 96.1% | [4] 90.8% | [5] 104% | [6] 84.4% | [7] 72% | [8] 87.4% | [9] 89% | [10] 101%

CN1C(=O)N2CN3CCCN(C3)CN3C(=S)NC1C23 (stereo not given)
inactive: [1] 103% | [2] 99.6% | [3] 105% | [4] 104% | [5] 105% | [6] 98.7% | [7] 95% | [8] 87% | [9] 102% | [10] 117%

CCOC(=O)C/C(=N\Nc1cc(=O)[nH]c2ccc(C)cc12)C(=O)OCC
inactive: [1] 103% | [2] 93.3% | [3] 98% | [4] 107% | [5] 104% | [6] 79.8% | [7] 99.4% | [8] 107% | [9] 109% | [10] 124%

CS(=O)(=O)c1ccc(-c2nc3ccccc3n2CC(=O)N/N=C/c2ccccc2)cc1
inactive: [1] 94.2% | [2] 98.8% | [3] 95.5% | [4] 89% | [5] 107% | [6] 96.3% | [7] 79.1% | [8] 97.2% | [9] 97.1% | [10] 104%

O=C(NCCN1CCOCC1)OCc1ccc2c(Cl)cc(Cl)c(O)c2n1
inactive: [1] 72.8% | [2] 94.6% | [3] 66.9% | [4] 47.8% | [5] 63.7% | [6] 77.3% | [7] 81% | [8] 56.8% | [9] 81.9% | [10] 109%

CC1=C2CC/C(C)=C/CC[C@]3(C)O[C@H]3CC/C(C)=C/[C@H]2OC1
inactive: [1] 97.3% | [2] 109% | [3] 101% | [4] 107% | [5] 107% | [6] 94.6% | [7] 87% | [8] 90.5% | [9] 92% | [10] 104%

COC1C(O)CC(OC2CC(OC3CC(O[C@@H]4C(=O)c5c(cc6cc(OC7CC(OC8CC(O)C(O)C(C)O8)C(O)C(C)O7)c(C)c(O)c6c5O)CC4[C@H](OC)[C@@H](O)C(C)=O)OC(C)C3O)OC(C)C2O)OC1C (stereo not given in full)
active: [1] -12.1% | [2] -16.6% | [3] 4.31% | [4] -3.94% | [5] 7.99% | [6] 5.01% | [7] -26.4% | [8] 3.44% | [9] 8.03% | [10] -21.3%

CCOc1ncc([N+](=O)[O-])c(OCC)n1
inactive: [1] 106% | [2] 107% | [3] 123% | [4] 104% | [5] 113% | [6] 82.2% | [7] 99.9% | [8] 98.9% | [9] 108% | [10] 112%

O=C(c1c[nH]c2ccccc12)c1n[nH]c(=S)n1-c1ccc([N+](=O)[O-])cc1
inactive: [1] 91.8% | [2] 77.8% | [3] 94.7% | [4] 87.4% | [5] 95.7% | [6] 80.3% | [7] 84.7% | [8] 81% | [9] 115% | [10] 96.8%

COc1ccc(/C=N/NC(=O)Cn2c(-c3ccc(S(C)(=O)=O)cc3)nc3ccccc32)cc1
inactive: [1] 95.5% | [2] 99.6% | [3] 91.3% | [4] 107% | [5] 102% | [6] 94.1% | [7] 92.9% | [8] 113% | [9] 99.3% | [10] 111%

COc1ccc(C/C(C)=C(\c2ccc(Cl)cc2)c2ccc(OCCCN(C)C)cc2)cc1
active: [10] -66.7%
inactive: [1] 88.1% | [2] 108% | [3] 90.1% | [4] 92.9% | [5] 56.6% | [6] 52.9% | [7] 89.1% | [8] 68.7% | [9] 76.1%

CCN(CCNc1ccc(C)c2sc3cc(Cl)ccc3c(=O)c12)CC(C)(C)O
inactive: [1] 82.3% | [2] 87.6% | [3] 74% | [4] 45.3% | [5] 44.4% | [6] 48.3% | [7] 76.7% | [8] 50.9% | [9] 47.6% | [10] 21.4%

CC1(C)N=C(N)N=C(N)N1c1cc(Cl)ccc1Cl
inactive: [1] 74.4% | [2] 94.3% | [3] 119% | [4] 92.8% | [5] 32.3% | [6] 94% | [7] 52.7% | [8] 86.7% | [9] 110% | [10] 87.5%

C=CC(=O)Nc1cccc(Oc2nccc(Nc3nnc(-c4ccc(Br)cc4)s3)n2)c1
inactive: [1] 90.8% | [2] 105% | [3] 110% | [4] 91% | [5] 101% | [6] 92% | [7] 84.4% | [8] 100% | [9] 101% | [10] 108%

O=C(/C=C/c1cccc(Oc2ccccc2)c1)c1ccc(Nc2nc(Nc3ccc(F)cc3)nc(Nc3ccc(Cl)cc3)n2)cc1
inactive: [1] 77.1% | [2] 113% | [3] 93.8% | [4] 104% | [5] 108% | [7] 109% | [8] 90.2% | [9] 96.1% | [10] 103%
active: [6] -6.77%

CN(C)CCn1c(=O)c2ccccc2n2nc3ccccc3c12
inactive: [1] 87.3% | [2] 84.8% | [3] 85% | [4] 90.9% | [5] 70.4% | [6] 99.6% | [7] 97.4% | [8] 61.2% | [9] 93.9% | [10] 57.2%

CC1(/C=C/c2ccc(-c3ccccc3)cc2)CCn2cnc3ncnc(c32)N1O (stereo not given)
active: [5] 3.93% | [9] 1.88%
inactive: [1] 13% | [2] 17% | [3] 26.9% | [4] 19.6% | [6] 52.3% | [7] 26% | [8] 15.6% | [10] 28%

CSc1ccc2c3c(n(C[C@H](O)CO)c(=O)c2c1)-c1ccccc1C3=O
active: [5] 6.06%
inactive: [1] 38.1% | [2] 12.8% | [3] 74.3% | [4] 21.5% | [6] 106% | [7] 43.7% | [8] 14.5% | [9] 27% | [10] 54.2%
